{"source": "PubChem BioAssay (NCATS)", "note": "Results filed as inconclusive are left out. Where a call stands in place of a potency, no number is given. Activity calls are given as the source filed them. Calls follow the shape of the dose curve; as a rule, active = well fitted inhibition curve with a large enough effect; inconclusive = small, poorly fitted or top-dose-only effect, or effect the other way; inactive = flat fitted curve, though single readings scatter. Potency is read from the fitted curve at half-maximal effect."}
{"target": "ATP-dependent 6-phosphofructokinase (Trypanosoma brucei brucei) (UniProt O15648)", "sequence (O15648 whole entry, looked up)": "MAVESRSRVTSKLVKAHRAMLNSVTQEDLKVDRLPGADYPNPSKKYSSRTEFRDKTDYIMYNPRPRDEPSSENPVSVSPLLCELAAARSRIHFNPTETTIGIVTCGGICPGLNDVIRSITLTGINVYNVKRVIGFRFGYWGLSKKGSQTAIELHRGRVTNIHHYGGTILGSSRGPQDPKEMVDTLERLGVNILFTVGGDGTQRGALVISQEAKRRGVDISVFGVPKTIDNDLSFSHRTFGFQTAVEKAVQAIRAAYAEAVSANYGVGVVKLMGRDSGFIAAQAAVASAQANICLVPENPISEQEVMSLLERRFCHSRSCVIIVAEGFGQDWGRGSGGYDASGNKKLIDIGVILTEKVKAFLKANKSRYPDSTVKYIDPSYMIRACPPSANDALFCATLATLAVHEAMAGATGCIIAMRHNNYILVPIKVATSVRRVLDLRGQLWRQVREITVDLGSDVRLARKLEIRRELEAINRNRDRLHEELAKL", "assay": "qHTS Assay to Find Inhibitors of T. brucei phosphofructokinase: hit validation (AID 492961)", "conditions": "T. brucei PFK, ADP-Glo luminescence; series mostly up to 51.4 µM", "outline": "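PFK 1.25 nM, F6P 0.5 mM, ATP 0.1 mM, MgCl2 5 mM, 0.1 M TEA pH 8.0, Tween20 0.01%, BSA 0.1%; 45 min RT. ADP-Glo two-step detection, luminescence. qHTS titration; curve fitting with curve-class categorization.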"}
{"smiles": "CCCCC/C=C\\C/C=C\\C/C=C\\CCCCC(=O)O", "Potency": "inactive"}
{"smiles": "O=P(O)(O)OP(=O)(O)O", "Potency": "inactive"}
{"smiles": "O=C1c2ccccc2C(=O)C1c1ccc(Cl)cc1", "Potency": "inactive"}
{"smiles": "Cc1cccc(C)c1NC(=O)C1CCCCN1C", "note": "(stereo unspecified)", "Potency": "inactive"}
{"smiles": "CC(=O)Nc1ccc(OC(C)=O)cc1", "Potency": "inactive"}
{"smiles": "Cc1ccc(C(C)(C)c2ccc(C)cc2)cc1", "Potency": "inactive"}
{"smiles": "O=C(O)[C@H]1C(=CCO)O[C@H]2CC(=O)N12", "Potency": "inactive"}
{"smiles": "COC1=C(OC)C(=O)C(C/C=C(\\C)CC/C=C(\\C)CC/C=C(\\C)CC/C=C(\\C)CC/C=C(\\C)CC/C=C(\\C)CC/C=C(\\C)CC/C=C(\\C)CC/C=C(\\C)CCC=C(C)C)=C(C)C1=O", "Potency": "inactive"}
{"smiles": "Cc1cc(-c2ccc(N=Nc3c(S(=O)(=O)O)cc4cc(S(=O)(=O)O)cc(N)c4c3O)c(C)c2)ccc1N=Nc1c(S(=O)(=O)O)cc2cc(S(=O)(=O)O)cc(N)c2c1O", "Potency": "28.2 µM (active)"}
{"smiles": "CCCCC", "Potency": "inactive"}
{"smiles": "CC[C@H]1OC(=O)[C@H](C)[C@@H](O[C@H]2C[C@@](C)(OC)[C@@H](O)[C@H](C)O2)C(C)[C@@H](O[C@@H]2O[C@H](C)C[C@H](N(C)C)[C@@H]2O)[C@](C)(OC)C[C@@H](C)C(=O)[C@H](C)[C@@H](O)[C@]1(C)O", "note": "(stereo partly specified)", "Potency": "inactive"}
{"smiles": "O=c1n(CC2CO2)c(=O)n(CC2CO2)c(=O)n1CC1CO1", "note": "(stereo unspecified)", "Potency": "inactive"}
{"smiles": "CCCCC(CC)COS(=O)(=O)O", "note": "(stereo unspecified)", "Potency": "inactive"}
{"smiles": "CCOc1ccc(S(=O)(=O)O)c2cccnc12", "Potency": "inactive"}
{"smiles": "C[C@H](CCC(=O)O)[C@H]1CC[C@H]2[C@@H]3CC[C@@H]4C[C@H](O)CC[C@]4(C)[C@H]3C[C@H](O)[C@]12C", "Potency": "inactive"}
{"smiles": "CC(C)CCCC(C)NC(C)C", "note": "(stereo unspecified)", "Potency": "inactive"}
{"smiles": "ClC(Cl)Cl", "Potency": "inactive"}
{"smiles": "O=C(O)COc1ccc(CCNS(=O)(=O)c2ccccc2)s1", "Potency": "inactive"}
{"smiles": "CC(C)CCC[C@@H](C)[C@H]1CC[C@H]2[C@@H]3CC=C4C[C@@H](O)CC[C@]4(C)[C@H]3CC[C@]12C", "Potency": "inactive"}
{"smiles": "N=C(N)c1ccc(/C=C/c2ccc(C(=N)N)cc2O)cc1", "Potency": "inactive"}
{"smiles": "CC(=O)N[C@@H]1C(O[C@H]2O[C@H](C(=O)O)C(O)[C@H](O)[C@H]2O)[C@H](O)[C@@H](CO)O[C@H]1O[C@@H]1C(C(=O)O)O[C@@H](O[C@H]2[C@H](O)[C@@H](CO)OC(O)[C@@H]2NC(C)=O)[C@H](O)[C@H]1O", "note": "(stereo partly specified)", "Potency": "inactive"}
{"smiles": "NCC(O)CC(=O)O", "note": "(stereo unspecified)", "Potency": "inactive"}
{"smiles": "O=S(=O)(O)CCCS(=O)(=O)O", "Potency": "inactive"}
{"smiles": "CO[C@H]1C[C@@H]2CC[C@@H](C)[C@@](O)(O2)C(=O)C(=O)N2CCCC[C@H]2C(=O)O[C@H]([C@H](C)C[C@@H]2CC[C@@H](OC(=O)C(C)(CO)CO)[C@H](OC)C2)CC(=O)[C@H](C)/C=C(\\C)[C@@H](O)[C@@H](OC)C(=O)[C@H](C)C[C@H](C)/C=C/C=C/C=C/1C", "Potency": "inactive"}
{"smiles": "CO/N=C(/C(=O)N[C@@H]1C(=O)N2C(C(=O)O)=C(COC(N)=O)CS[C@H]12)c1ccco1", "Potency": "inactive"}
{"smiles": "CC(C)=CCC/C(C)=C/CC/C(C)=C/CC/C=C(\\C)CC/C=C(\\C)CCC=C(C)C", "Potency": "inactive"}
{"smiles": "Cc1ncc(COP(=O)(O)O)c(CN)c1O", "Potency": "inactive"}
{"smiles": "CC1CC(OC(=O)C(O)c2ccccc2)CC(C)(C)C1", "note": "(stereo unspecified)", "Potency": "inactive"}
{"smiles": "NC(=O)Oc1ccc(Cc2ccccc2)cc1", "Potency": "inactive"}
{"smiles": "O=C(OC1C[C@@H]2CC3C[C@H](C1)N2CC3=O)c1c[nH]c2ccccc12", "note": "(stereo partly specified)", "Potency": "inactive"}
{"smiles": "CCC(Cc1c(I)cc(I)c(O)c1I)C(=O)O", "note": "(stereo unspecified)", "Potency": "inactive"}
{"smiles": "CC12CCC(C1)C(C)(C)C2=O", "note": "(stereo unspecified)", "Potency": "inactive"}
{"smiles": "CC1CC(O)CC(C)(C)C1", "note": "(stereo unspecified)", "Potency": "inactive"}
{"smiles": "OC1OC[C@@H](O)[C@H](O)[C@@H]1O", "note": "(stereo partly specified)", "Potency": "inactive"}
{"smiles": "CC(C)(CO)[C@@H](O)C(=O)NCCC(=O)NCCSSCCNC(=O)CCNC(=O)[C@H](O)C(C)(C)CO", "Potency": "inactive"}
{"smiles": "CN(C)C(=O)CCSC(SCCC(=O)O)c1cccc(/C=C/c2ccc3ccc(Cl)cc3n2)c1", "note": "(stereo unspecified)", "Potency": "inactive"}
